# Most compounds without a hit are left out; they make up all but 10% or so of the library.
# PNC assembly inh = perinucleolar compartment assembly inhibition; PC3M PTB-GFP, PNC prevalence imaging, 16 h; active compounds read low; activity change (PNC), negative = inhibition, % at 10 µM; 140,000 compounds, 3.1% hits;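 active means readout at or below -70, meaning at least 70% loss of cells showing the perinucleolar compartment, a nuclear body marking cancer cells; inconclusive means readout between -30 and a set limit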;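 further: plate controls were DMSO wells for no effect and camptothecin positive control wells for full effect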
#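 PC3M cells stably expressing PTB-GFP, 750–1000 cells/well, treated 16 h at 37 °C with compound (23 nl of library stock), in duplicate. After paraformaldehyde fixation and Hoechst stain, imaged at 20x; PNC prevalence scored by image analysis.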
# GLA inh pH 4.5 = alpha-galactosidase A (human) inhibition, pH 4.5 | P06280 | purified enzyme, 4-MU-alpha-Gal fluorescence, pH 4.5 | activity change, negative = inhibition, % at 105 µM | 230,000 tested, under 10 active | AID 1467;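 further: 0% = full activity with enzyme and -100% = basal without enzyme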
# ALOX12 inhib = inhibitors of human 12-lipoxygenase (ALOX12). P18054. purified 12-hLO, xylenol orange hydroperoxide absorbance. Potency, µM (highest dose often 57.1 µM), for inactives: top-dose activity change, negative = inhibition, hits mostly inhibitors. 150,000 compounds, 0.12% hits. AID 1452; further: potency means the concentration at half of the fitted maximal effect; nearly all actives have a fitted effect of over 55% in size
#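 Lipoxygenase turnover measured by absorbance at 573 and 405 nm after Fe-XO development. Human 12hLO 150 nM, arachidonate 40 uM, pH 7.0 Hepes buffer with detergent; 15 min compound preincubation, 30 min reaction.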
# HPGD inh = blocks human HPGD enzyme activity; P15428; purified HPGD, NADH fluorescence kinetic, PGE2 substrate; Potency, µM, for inactives: at the highest dose activity change, negative = inhibition, most hits filed as inhibitors; 150,000 compounds, 4.3% hits; AID 894; active means well fitted inhibition curve with a large enough effect, not every such curve was filed as active; inconclusive means small, poorly fitted or top-dose-only effect, or another doubt; inactive means no such curve, though single readings can be large or run the other way; further: potency means the concentration at half of the fitted maximal effect
# Target sequence (P15428 whole entry, looked up): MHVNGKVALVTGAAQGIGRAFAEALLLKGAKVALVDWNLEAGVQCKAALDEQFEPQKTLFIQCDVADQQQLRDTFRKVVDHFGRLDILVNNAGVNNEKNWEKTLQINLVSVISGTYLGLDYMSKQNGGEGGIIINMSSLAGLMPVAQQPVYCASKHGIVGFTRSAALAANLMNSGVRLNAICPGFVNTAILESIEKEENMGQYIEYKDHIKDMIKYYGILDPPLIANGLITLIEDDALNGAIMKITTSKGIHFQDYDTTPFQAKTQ
#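 20 nM HPGD preincubated 15 min at room temperature with compound in 50 mM Tris-HCl pH 8, 0.01% Tween 20. Started with 1 mM NAD+ and 30 uM prostaglandin E2; NADH fluorescence (360/450 nm) read 5 times over 30-s intervals, last minus first.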
# ALDH1A1 block = inhibitors of human aldehyde dehydrogenase 1A1. P00352. Purified ALDH1A1, NADH fluorescence, propionaldehyde substrate. Potency, µM (highest dose often 75.3 µM), for inactives: at the top dose activity, negative = inhibition, most hits filed as inhibitors. 220,000 compounds, 7.3% hits; active means well fitted inhibition curve with a large enough effect, not every such curve was filed as active; inconclusive means small, poorly fitted or top-dose-only effect, or another doubt; inactive means no such curve, though single readings can be large or run the other way;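 further: potency means the concentration at half of the fitted maximal effect; plate controls were no enzyme wells and a reference inhibitor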
# GLA spleen mod = alpha-galactosidase A (human) modulation; 240,000 compounds, 0.008% hits; human spleen homogenate, 4MU-alpha-Gal fluorescence, 40 min; P06280; Potency, µM (top dose mostly 80 µM), for inactives: at the top dose activity change, negative = inhibition, most hits filed as inhibitors;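 further: potency means the concentration at half of the fitted maximal effect; 0% = enzyme with vehicle and -100% = no enzyme basal signal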
# Target sequence (P06280 32-429 limits assumed): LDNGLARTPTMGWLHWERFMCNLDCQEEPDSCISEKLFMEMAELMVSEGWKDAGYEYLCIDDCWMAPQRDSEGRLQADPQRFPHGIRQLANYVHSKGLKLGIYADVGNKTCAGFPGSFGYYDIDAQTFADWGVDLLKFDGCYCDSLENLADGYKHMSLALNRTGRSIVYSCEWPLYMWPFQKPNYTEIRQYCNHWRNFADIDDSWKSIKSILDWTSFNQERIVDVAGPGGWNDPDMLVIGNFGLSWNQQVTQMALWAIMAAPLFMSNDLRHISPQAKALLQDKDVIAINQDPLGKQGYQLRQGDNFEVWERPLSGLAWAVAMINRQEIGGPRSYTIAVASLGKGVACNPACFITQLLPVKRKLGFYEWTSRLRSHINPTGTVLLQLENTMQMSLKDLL
#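 Human spleen homogenate (1 ug) was the enzyme source, with 4-methylumbelliferyl-alpha-D-galactopyranoside (1 mM final) in pH 5.0 citrate buffer with 0.01% Tween-20. Compounds were titrated; after 40 min at 37C, NaOH/glycine stop, 4-MU fluorescence read; AC50 from Hill fits.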
# An asterisk follows results filed as active; ? = inconclusive; . = not tested or not shown; [ ] = dose if it differs, or a comment. Unless noted, the call rests on the fitted dose curve; in most records, active means well fitted curve in the direction sought with a large enough effect; inconclusive means small, poorly fitted or top-dose-only effect, or another doubt; inactive means no such curve, though single readings can be large; an effect the other way counts as inactive or inconclusive. Unless noted, on the % scale 0 is the no-effect control and ±100 the full control effect.
SMILES,PNC assembly inh,GLA inh pH 4.5,ALOX12 inhib,HPGD inh,ALDH1A1 block,GLA spleen mod
COc1ccc(-n2c(SCC(=O)Nc3sc4c(c3C#N)CCCC4)nnc2-c2ccccc2OC)cc1,146,-12,-1%,-13%,-10%,23%
COc1ccc(-c2cn(-c3ccc(C)cc3C)c(=O)[nH]2)cc1OC,.,1,.,.,?,11%
NC(=S)Nc1cccc(O)c1,.,-5,.,.,.,-3%
Cc1cc(O)c(C2=Nc3ccccc3SC(c3ccc(Cl)cc3)C2)c(=O)o1 (configuration not stated),-26,-4,3%,-4%,3%,-5%
O=c1c(-c2cccc(F)c2)nc2cncnc2n1Cc1ccccc1Cl,.,.,.,.,?,11%
CCOC(=O)c1ccc(NS(C)(=O)=O)cc1,13,0,1%,?,8%,-9%
CCC(=O)NNC(=S)NC(=O)c1ccc(C)cc1,.,-5,.,.,20µM*,13%
CCOC(=O)c1ccc(Nc2nc(C)cc(C)c2C#N)cc1,-27,1,2%,?,?,2%
CN(C)c1ccc(/C=N/N=C2/NC(=O)/C(=C/c3ccc([N+](=O)[O-])cc3)S2)cc1,-9,2,-3%,-25%,25µM*,4%
CCN(CC)C(=O)c1cc([N+](=O)[O-])cc2c1-c1ccc([N+](=O)[O-])cc1C2=C(C#N)C#N,.,-3,.,.,.,-9%
CCCC(=O)Nc1cc(S(=O)(=O)N(CC)CC)ccc1Cl,-19,-4,5%,-24%,13µM*,-2%
CCOC(=O)c1c(C)oc2c1cc(O)c1ccccc12,29,-13,-10%,-8%,2%,-2%
CC1CCN(c2ccccc2NC(=S)NC(=O)C(C)(C)C)CC1,.,-11,.,.,1.3µM*,10%
Cc1ccc(C)c(NC(=O)C2=CCN(S(=O)(=O)c3ccc(F)cc3)CC2)c1,-8,5,1%,-3%,12%,-2%
Cc1ccc(NC(=O)CCSc2nnnn2-c2ccc3c(c2)OCO3)cc1C,35,-3,-8%,-27%,13µM*,-3%
Cc1ccc(NC(=O)CCN2CCN(C/C=C/c3ccccc3)CC2)cc1C,0,-15,-13%,-13%,14µM*,-8%
O=C(/C(=C/O)N=Nc1ccccc1Cl)c1ccccc1,.,-2,.,.,7.9µM*,2%
Cc1nc(N2CCCCC2)sc1C(=O)c1cccc([N+](=O)[O-])c1,.,-28,.,.,10µM*,3%
CC1(C)CC(=O)C2=C(C1)OC(N)=C([N+](=O)[O-])C2c1cccs1 (configuration not stated),17,-12,0%,?,-8%,5%
CCc1ccc(S(=O)(=O)Nc2ccc(O)c3c(=O)cc(-c4ccccc4Cl)oc23)cc1,.,-7,.,.,.,4%
CC(C)c1ccc(/C=C/C(=O)N2CCCCCC2)cc1,?,-9,-7%,14µM*,?,7%
COc1ccc2ccccc2c1C1CC(=O)N2CN(C3CCCCC3)CSC2=C1C#N (configuration not stated),-1,-1,-22%,18µM*,28µM*,3%
COCCCn1c2nc3ccccc3nc2c2c(=O)n(-c3ccccc3OC)c(C)nc21,-100*,7,5%,?,-8%,2%
N#CCCCSc1nnnn1-c1cc(C(F)(F)F)cc(C(F)(F)F)c1,.,-20,.,0%,-2%,0%
Cc1ccccc1C(=O)NCc1nnc(SCC(=O)N2c3ccccc3Sc3ccccc32)n1C,0,0,-2%,-5%,25µM*,-6%
SMILES,PNC assembly inh,GLA inh pH 4.5,ALOX12 inhib,HPGD inh,ALDH1A1 block,GLA spleen mod
COC(=O)C1=C[C@@H](C(=O)OC)C2C3=C(C(=O)[C@@]2(C)NC(=O)c2ccccc2)[C@H](C)n2c(=O)n(C)c(=O)n2[C@@H]3C1 (some centres not stated),.,.,.,.,.,8%
Fc1ccc(NC(=S)Nc2cccnc2)cc1Cl,.,-2,.,.,28µM*,11%
COCCn1c(SCc2nnc(-c3ccccc3)o2)nc2sc3c(c2c1=O)CCC3,51,4,-8%,7.1µM*,-8%,-3%
O=C(/C=C\NCC(=O)c1ccccc1)c1ccc(F)cc1,56,-24,-27%,-21%,20µM*,1%
CCOc1ccc2[nH]c(=O)c(CN(Cc3ccco3)C(=O)c3ccc(Br)cc3)cc2c1,32,-5,-25%,-20%,4.5µM*,7%
Cc1ccnc(SCC(=O)N2CCc3ccccc3C2)n1,.,-16,.,.,18µM*,2%
COCCCN(C(=S)NC(=O)C(C)(C)C)c1c(N)n(Cc2ccccc2)c(=O)[nH]c1=O,.,1,.,.,28µM*,-1%
O=S(=O)(NCCCCCCc1ccccc1)c1cccc2c(Cl)cccc12,.,-7,-4%,-21%,?,6%
c1ccc(CNc2cc(-c3ccoc3)ncn2)cc1,.,.,.,.,22µM*,-8%
CCc1cccc(CC)c1NC(=O)CO/N=C(\C)c1cccs1,-1,-10,-2%,0.63µM*,-4%,6%
Cc1cc(C(=O)CCl)c(C)n1CCc1ccc(F)cc1,.,3,.,.,0.4µM*,-3%
Cc1cc(C)c2c(N)c(C(=O)NN3CC(=O)N(c4cccc(Cl)c4)CC3=O)sc2n1,.,-16,.,.,.,-2%
CCCOC(=O)c1ccc(NC(=O)Oc2ccccc2)cc1,-28,0,1%,?,25µM*,7%
CCc1cc(C(=O)c2ccc(OC)cc2)c(NC(=O)CN2CCCCC2)s1,.,3,.,.,.,-3%
CC(C)(C)c1ccc(C(=O)N2CCC(C(=O)NCCC3=CCCCC3)CC2)cc1,71,-7,1%,1%,10µM*,-23%
CCOC(=O)C1(CCOc2ccccc2)CCN(Cc2cccc3nonc23)CC1,.,-9,.,.,?,2%

# High-throughput results from PubChem.
